This is an account of results in publication PMC5540273 (PLoS ONE, 2017).

The structures appear in SMILES notation.
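Also: KINOMEscan kinase panel screen.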

This experiment relates to LIMK2. The settings on record: concentration: 1 μM, replicates: in singlicate; n = 1.
Take `Fc1ccc(-c2nn3cccc(F)c3c2-c2ccncc2)cc1` [GW475620]: the “%Inh” value was found to be 0%. To `CNc1nc(-c2ccc3c(N)n[nH]c3c2)cc(N2C[C@@H](C(=O)Nc3ccccc3)CC[C@H]2C)n1` [GSK2298859] belongs 13%.

On to `Cc1ccc(NC(=O)Nc2ccccc2F)cc1-c1ccc(C(=O)Nc2ccncc2)cc1` [GSK1398477], for which the “%Inh” value came to 15%. In the case of `Cc1ccc(NC(=O)c2ccc(Cl)cc2)cc1-c1ccc(C(=O)Nc2ccncc2)cc1` [GSK1398467], the “%Inh” value is recorded as 3%.

`COC(=O)C(NC(=O)NC1CCN(c2ccnc(Nc3ccc(F)cc3)n2)C1)c1ccccc1` (stereo not shown) [GSK1379712]: the “%Inh” value is reported as 10%.

`Nc1nccc(-c2c(-c3ccc(F)cc3)ncn2C2CCN(Cc3ccccc3)CC2)n1` [SB-219980]: the “%Inh” value was found to be 0%. As for `NS(=O)(=O)c1cccc(N/C=C2\C(=O)Nc3ccc(S(=O)(=O)Cc4c(Cl)cccc4Cl)cc32)c1` [GSK398099], the figure is 28%; as for `CN1c2ccc(-c3ccc(C(N)=O)cc3)cc2-c2[nH]ncc2S1(=O)=O`, 0%.

Consider `CNC(=O)c1ccc(C)c(-n2c(C)cc(OCc3ccc(F)cc3F)c(Br)c2=O)c1`, for which the “%Inh” value amounted to 0%. On to `Nc1ncnc2occ(-c3ccc4c(c3)CCN4C(=O)Cc3cc(F)ccc3F)c12` [GSK2645446], for which the “%Inh” value came out at 22%. Turning to `Cc1c(Cn2c(C)c(C)n3c(=O)cc(N4CCOCC4)nc23)cccc1C(F)(F)F` [GSK2328680], the “%Inh” value is given as 4%.

Turning to `Cc1ccc(-c2nc(Nc3ccncc3)c3ccccc3n2)s1` [GSK189015], the “%Inh” value is listed as 7%. To `O=C1NC(=O)C(c2ccc(Cl)cc2)=C1Nc1cccc(Cl)c1` [SB-317651] belongs 7%; to `Cn1cnc2c(N)ncnc21` [SKF-97623], 0%.

As to `Cc1ccc(NC(=O)Nc2ccccc2)cc1-c1ccc(C(=O)Nc2ccncc2)cc1` [GSK1398471], the “%Inh” value came out at 0%.

In the case of `CCn1c(-c2c(N)noc2C)nc2cnccc21` [SB-737856], the “%Inh” value came to 100%.

With `COc1ccc(Nc2nccc(-c3ccc(NC(=O)c4cc5cc(F)ccc5[nH]4)cc3)n2)cc1` [GSK1229496], the “%Inh” value was 7%. To `Nc1cccc(-c2ccc3c(N)n[nH]c3c2)n1` [GSK2192730] belongs 2%; to `CS(=O)(=O)CCNCc1nc(-c2ccc3ncnc(Nc4ccc(OCc5ccccc5)c(Cl)c4)c3c2)cs1.Cl` [GW582764], 0%; to `COc1ccc(Nc2nccc(N3CCC(NC(=O)C(C)c4ccc(Cl)cc4)C3)n2)cc1` (stereo not shown) [GSK1379735], 0%. To `Cc1cnc(N)c(/C=C/c2cncc(C(=O)NCCc3ccc(Cl)cc3Cl)c2)c1.Cl` [GSK190937] belongs 2%; to `O=C(Nc1n[nH]c2nc(-c3cccs3)c(Br)cc12)C1CC1` [SB-735297], 0%.
